# Measurements as given in PubChem BioAssay (NCI).
# About 83,000 compounds went through this panel and 20% of them were active in at least one assay; those are over-represented in the sample as a whole.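 The endpoint reported here, percent growth, reads 100 for growth as untreated, 0 for no net growth and -100 for all cells dead.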 A number with no mark means an inactive call. Activity calls are given as the source filed them. How the source made its calls: active means growth percent below 10; inactive means the rest.
# Tested on: MDA-MB-468 breast
# Assay: NCI-60 one-dose screen, 48 h (100 = growth as untreated, 0 = no growth, -100 = all killed)
# Conditions: 10 µM unless noted
row,SMILES,growth
1,c1ccc(-c2nc(N3CCOCC3)c3c4c(sc3n2)CCCCC4)nc1,65.7%
2,COc1cc2c(cc1-c1c(C)noc1C)ncc1nc(C3CCOCC3)n([C@H](C)COC(F)F)c12,40%
3,O=C(O)C#Cc1ccc(Cl)cc1,101%
4,C#CCOc1ccc(C2=NN(CC3CC3)C3N=C(Cl)c4ncn(CC5CC5)c4N23)cc1OCC#C (configuration not stated),66.2%
5,O=C(O)C(Cc1ccccc1)C(=O)O,82.4%
6,O=C(CCl)N1CCN(C/C=C/c2ccccc2)CC1,81%
7,CN(C)c1ccc(/C=C/c2nccc3ccccc23)cc1,-1.08% (active)
8,COc1cc(C2C3=C(COC3=O)N(CCO)c3cc4c(cc32)CCC4)cc(OC)c1O (configuration not stated),-21.7% (active)
9,O=[N+]([O-])c1ccc(NS(=O)(=O)c2ccc(Cl)c(Cl)c2)cc1,64.6%
10,NC1=C(/C(N)=N/O)C(c2ccccc2)c2ccc3ccccc3c2O1 (configuration not stated),-1.49% (active)
11,c1ccc(-c2cn3c(-c4c[nH]c5ccccc45)csc3n2)cc1,3.41% (active)
12,Cc1cccc(C)c1NC(=O)CSC(=S)N1CCCCC1,110%
13,CS(=O)c1nccc(-c2c(-c3ccc(F)c(OCc4ccc(F)cc4)c3)nc3sccn23)n1 (configuration not stated),-69.4% (active)
14,COc1ccc(C(=O)Cn2cnc3c(Nc4cc(C(=O)Nc5ccc(N6CCN(CCO)CC6)cc5)ccc4C)ncnc32)cc1,114%
15,COc1ccc(OC)c2c1[nH]c(=O)c1c3ncccc3cn21,12.2%
16,O=c1[nH]nc(-c2ccccc2)c2sc3ncc(-c4ccc(Br)cc4)n3c12,13.7%
17,COc1ccc(/C=C2\COc3ccc(-c4ccccc4)cc3C2=O)cc1O,14.6%
18,C=C1C(=O)O[C@H]2[C@H]1CC/C(COC(=O)NCc1ccc(Cn3c(=O)sn(CCCC)c3=O)cc1)=C\CC[C@@]1(C)O[C@@H]21,12.2%
19,Cc1ccc(Nc2nc(-c3cc(O)c(C)c(C)c3O)cs2)cc1,44.5%

row,SMILES,growth
1,Cc1ccc(/C=C/c2c(C(=O)/C=C/c3ccccc3)c(C)nc3ccccc23)cc1,38.1%
2,Cc1cc(=O)c2c(C)ccc(C)c2[nH]1,96.8%
3,CC1(C)CC[C@]2(C(=O)O)CC[C@]3(C)C(=CC[C@@H]4[C@@]5(C)C/C(=C/c6cccnc6)[C@H](O)C(C)(C)[C@@H]5CC[C@]43C)[C@@H]2C1,4.01% [100 µM] (active)
4,O[C@@H]1CO[C@H]2[C@@H]1OC[C@@H]2O,96.3%
5,N=C1/C(=C2\NC3C=CC=CC3S2)C(c2ccc(Cl)cc2)C2C(=O)N(c3ccccc3)C(=S)N12 (configuration not stated),97.9%
6,O=C(Cn1cc(CSc2nc3ccccc3o2)nn1)Nc1ccc(F)cc1F,104%
7,O=C1Nc2ccccc2/C1=C/C(=N/c1nnc(-c2ccc(Cl)cc2)s1)c1ccccc1,27.8%
8,Cc1nn(-c2ccccc2)c(Oc2ccccn2)c1-c1nc2ccccc2s1,80%
9,CN(C)CCC(=O)C1CC1,104%
10,COC(=O)CC1=C(C)/C(=C/c2[nH]c(-c3ccc[nH]3)cc2OC)N=C1C,19%
11,COc1cc(-c2csc(NC(=O)Nc3ccc(Cl)cc3Cl)n2)cc(OC)c1OC,17.7%
12,Cn1ccnc1C(=O)/C=C/c1ccc(C(=O)Nc2ccc(NC(=O)CCNC(=O)c3csc(Br)n3)cc2)cc1,48.4%
13,CC(C)NC(=O)OCc1c(COC(=O)NC(C)C)c(-c2ccc(Cl)cc2)n2c1CCC2,-8.97% (active)
14,CC(=O)Nc1ccc(-c2ccc3c(c2)NC(=O)/C3=C\c2ccc[nH]2)cc1,-7.08% (active)
15,C=C(C)[C@@H]1CC[C@]2(C(=O)O)CC[C@]3(C)[C@H](CC[C@@H]4[C@@]5(C)C[C@@H](Cc6cn(CCO[C@@H]7O[C@H](COC(C)=O)[C@H](OC(C)=O)[C@H](OC(C)=O)[C@H]7OC(C)=O)nn6)[C@H](O)C(C)(C)[C@@H]5CC[C@]43C)[C@@H]12,64.4%
16,CSc1ncccc1C(=O)OCC(=O)Nc1oc(C)c2c(C)n[nH]c(=O)c12,98%
17,O=C(OCC(O)C(=O)NC12CC3CC(CC(C3)C1)C2)c1cccc(Br)c1 (configuration not stated),99.9%
18,COc1cc2ncnc(Nc3ccc(F)c(Cl)c3)c2cc1OCC(=O)N1CCCCC1,-41.9% (active)
